Bioassay records as filed in PubChem BioAssay.
Rab9 prom act = qHTS Assay for Rab9 Promoter Activators | Huh7 Rab9 promoter-luciferase reporter, luminescence, 24 h | AID 485297, 2010 | 2.8% of 320,000 active | Potency, µM (series often up to 9.22 µM), inactives show top-dose activation, negative = inhibition, actives largely listed as activators; also: % of control where 0% means no effect; nearly all actives have a fitted effect of over 60% in size
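Huh7 reporter line, Rab9 promoter upstream of luciferase. Compound exposure 24 h at 37 °C in reduced-serum medium with 10% FBS. Read-out: luminescence.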
NPC1 prom act = qHTS Assay for NPC1 Promoter Activators. 2.4% of 320,000 active. AID 485313, 2010. Potency, µM (top dose mostly 9.22 µM), for the others: at the top dose activation, most hits filed as activators. Huh7 NPC1 promoter luciferase reporter, 24 h; also: % of control where 0% means no effect; nearly all actives have a fitted effect of over 60% in size
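Stably transfected Huh7 (NPC1 promoter→luciferase), 1500 cells/well in Opti-MEM + 10% FBS, 2 h settle, then compound 24 h at 37 °C. Luminescence after 10 min with Amplite reagent.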
FLuc counter = qHTS profiling assay for firefly luciferase inhibitor/activator using purifed enzyme and Km concentrations of substrates (counterscreen for miR-21 project); Luciferin 4-monooxygenase (Photinus pyralis), P08659; purified FLuc, Km substrates, luminescence inhibition; Potency, µM (top dose mostly 57.5 µM), without a hit: at the top dose activity change, negative = inhibition, actives largely listed as inhibitors; 6.9% of 360,000 active; AID 588342, 2011;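 also: plate controls were vehicle for no effect and reference inhibitor for full effect; nearly all actives have a fitted effect of over 55% in size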
Target sequence (P08659 whole entry, looked up): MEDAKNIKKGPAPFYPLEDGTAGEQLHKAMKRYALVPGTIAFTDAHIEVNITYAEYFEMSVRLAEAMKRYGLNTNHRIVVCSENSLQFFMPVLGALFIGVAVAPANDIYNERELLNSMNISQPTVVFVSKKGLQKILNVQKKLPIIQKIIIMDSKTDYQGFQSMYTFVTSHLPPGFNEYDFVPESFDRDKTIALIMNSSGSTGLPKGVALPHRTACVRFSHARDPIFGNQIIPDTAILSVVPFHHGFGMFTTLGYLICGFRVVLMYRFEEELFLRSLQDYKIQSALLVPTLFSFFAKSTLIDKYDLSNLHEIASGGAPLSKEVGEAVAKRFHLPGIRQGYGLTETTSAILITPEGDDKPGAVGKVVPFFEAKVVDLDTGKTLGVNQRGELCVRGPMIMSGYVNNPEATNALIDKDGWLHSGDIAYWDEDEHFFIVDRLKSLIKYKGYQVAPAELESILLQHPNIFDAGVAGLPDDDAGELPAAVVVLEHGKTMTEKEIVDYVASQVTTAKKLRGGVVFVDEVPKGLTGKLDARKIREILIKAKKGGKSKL
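Purified P. pyralis luciferase, 10 nM final, with Km-level 10 uM D-luciferin and 10 uM ATP in 50 mM Tris acetate pH 7.5, 10 mM Mg acetate, 0.01% Tween-20, 0.05% BSA; 6-point qHTS titration about 60 µM downward; luminescence read.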
SMN2 splice up = qHTS Assay for Enhancers of SMN2 Splice Variant Expression. Potency, µM (highest dose often 46.1 µM), for inactives: top-dose activity change, positive = activation, usual class: activators. 2.8% of 210,000 active. HEK293 SMN2-luciferase splicing reporter, luminescence, 30-36 h. AID 1458, 2008; also: % of control where 0% means no effect; nearly all actives have a fitted effect of over 55% in size
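HEK293 cells carry an SMN2 […]–luciferase reporter in which exon 7 inclusion puts luciferase in frame. Cells were plated 10-12 h before compound addition, then incubated 30-36 h at 37C. ONE-Glo luminescence was read; sodium butyrate at 4.5 mM final served as control.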
ELG1 genotox = qHTS screen for small molecules that induce genotoxicity in human embryonic kidney (HEK293T) cells expressing luciferase-tagged ELG1; AID 504466, 2011; Potency, µM (highest dose often 46 µM), for inactives: at the top dose activity change, positive = activation, most hits filed as activators; 1.3% of 330,000 active; HEK293T ELG1-luciferase reporter, luminescence, 16 h; also: % of control where 0% means no effect; nearly all actives have a fitted effect of over 60% in size
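Quantitative HTS format in 1536-well plates. HEK293T ELG1-luciferase reporter cells receive test compound and are incubated 16 hr at 37 °C, 5% CO2; ONE-Glo added, 30 min room temperature, then luminescence read.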
KinaseGlo FLuc = Counterscreen for Luciferase (Kinase-Glo TM) Inhibition. AID 1379, 2008. Luciferin 4-monooxygenase (Photuris pensylvanica), Q27757. 0.28% of 200,000 active. Potency, µM (top dose mostly 38.3 µM), for the others: at the top dose activity change, negative = inhibition, most hits filed as inhibitors. Kinase-Glo luciferase, ATP luminescence, 8 min; also: % is scaled to controls: 0 for no effect and ±100 for the full control effect; nearly all actives have a fitted effect of over 60% in size
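Substrate mix (final 50 mM imidazole pH 7.2, 50 mM KCl, 7 mM MgCl2, 10 uM ATP, 0.01% Tween 20, 0.05% BSA) plus pin-tool compound, then Kinase-Glo detection mix; 8 min ambient, luminescence read.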
Numbers without * were called inactive; ? = inconclusive; . = not tested or not shown; ! = a repeat was not active. Most compounds without a hit are left out; they make up all but 7.3% or so of the library. Calls follow the shape of the dose curve; as a rule, active = well fitted curve in the direction sought with a large enough effect; inconclusive = small, poorly fitted or top-dose-only effect, or another doubt; inactive = no such curve, though single readings can be large; an effect the other way counts as inactive or inconclusive. Potency is read from the fitted curve at half-maximal effect.

SMILES	Rab9 prom act	NPC1 prom act	FLuc counter	SMN2 splice up	ELG1 genotox	KinaseGlo FLuc
COc1ccc(CNC(=O)C(C)NS(=O)(=O)c2ccc(C)cc2)cc1 (centres undefined)	-8%	-5%	1%	.	-2%	3%
C[C@@H](c1ccccc1)N1Cc2ccccc2Oc2cc(Br)ccc2S1(=O)=O	.	.	.	.	-3%	.
COc1ccc(C(=O)/C=C/Nc2ccc([N+](=O)[O-])cc2)cc1	?	?	-25%	?	1%	-2%
CCCCOC(=O)Nc1ccc(C(=O)OC)cc1	?	?	12µM*	-2%	?	-3%
Cc1nn(C)c2c1c(-c1ccccc1)cc(=O)n2Cc1c(F)cccc1Cl	.	.	3%	.	.	.
N=C1/C(=C\c2ccc(OC(=O)c3ccc(F)cc3)cc2)C(=O)N=C2SC(N3CCOCC3)=NN12	4%	-1%	?	.	5%	.
Nc1ccc(-c2nc3ncccc3o2)c(Cl)c1	3.2µM*	2µM*	4.8µM*	13µM*	10µM*	1%
Cn1cncc1C#Cc1ccc2cc(C(C)(C)O)oc(=O)c2c1	-1%	11%	-1%	.	6%	.
Cn1cccc1C(=O)OCC(=O)Nc1ccc2[nH]c(=O)[nH]c2c1	.	.	.	.	4%	.
O=C(Nn1cnnc1)c1cc(-c2cccc(Br)c2)nc2ccccc12	24%	18%	0.85µM*	.	?	.
Cc1ccc(C(=O)N/N=C/c2ccc(S(=O)(=O)O)o2)c(Cl)c1	-20%	-2%	15µM*	9%	0%	15%
CC(=O)Nc1ccc(NC(=O)c2oc3cc(C)c(C)cc3c2C)cc1	-5%	-1%	-4%	-15%	?	2%
COC(=O)c1cc(NC(=S)N2CCN(C(=O)C3CCCO3)CC2)cc(C(=O)OC)c1 (centres undefined)	-4%	-7%	2%	.	0%	5%
COc1ccc(NC(=O)C2CCCN2c2nn3c(=O)cc(C)nc3s2)cc1 (centres undefined)	8%	-1%	3%	.	4%	.
Cc1cc(/C(N)=N/OC(=O)c2ccc(Cl)cc2)no1	3.2µM*	3.5µM*	1.5µM*	.	12µM*	.
CC1CN(c2ccc(S(=O)(=O)N3CCOCC3)cn2)CC(C)O1 (centres undefined)	-1%	-3%	2%	.	-1%	.
Cc1ccc(OCC(=O)N2CCCCC2)c(Br)c1	?	?	?	20µM*	15%	2%
Cc1cccc(NC(=O)c2sc3nc(-c4ccccc4)cn3c2C)n1	1%	16%	?	-53%	-6%	5%
CCCCCC(O)/C=C/C=O (centres undefined)	.	.	.	-3%	.	-2%
CCOc1cc2sc(N3CCC(C(=O)Nc4ccc(C(C)C)cc4)CC3)nc2cc1Br	.	.	21µM*	14µM*	.	.
Cc1cc2ccccn2c1C(=O)Nc1cccc(Cl)c1	28%	-18%	13µM*	27%	12%	-3%
C/C(CC(=O)Nc1ccc2c(c1)OCCO2)=N\NC(=O)COc1ccccc1	1%	-3%	?	.	7%	.
Cc1ccc(NC(=O)/C=C2\NC(=O)CS2)cc1	3.2µM*	3.5µM*	7.6µM*	.	23µM*	.
CCc1ccc(C(=O)NC(CCSC)C(=O)OC)cc1 (centres undefined)	6%	-3%	19µM*	5%	-2%	-7%
O=C(COC(=O)CNC(=O)c1ccc(Br)cc1)Nc1nnc(-c2ccccc2)o1	-4%	1%	?	.	-2%	.
SMILES	Rab9 prom act	NPC1 prom act	FLuc counter	SMN2 splice up	ELG1 genotox	KinaseGlo FLuc
Cc1cccc(NC(=O)CSc2nnc(NC(=O)c3ccco3)s2)c1	18%	0%	13µM*	22%	-5%	-2%
O=C(CNC(=O)c1cccnc1)N=Nc1c(O)[nH]c2c(Br)cc(Br)cc12	0%	1%	2%	.	4%	.
CCOc1ccc(NC(=O)/C(C=Nc2ccccc2)=C(\C)O)cc1	3%	-2%	12µM*	.	-9%	.
COc1ccc(CCNC(=O)Cn2nnc(-c3ccc(N(C)C)cc3)n2)cc1OC	0%	0%	17µM*	-57%	0%	-1%
COc1cc(C)ccc1OCCOc1cc(C)ccc1Cl	-4%	4%	13µM*	.	-2%	0%
CCOC(=O)c1ccc(N=C2S/C(=C\c3cc(C)n(-c4cccnc4)c3C)C(=O)N2C)cc1	1%	-2%	3%	10%	-1%	18%
COc1ccc(-c2cc(C(=O)N3CCN(c4ccccc4O)CC3)c3ccccc3n2)cc1	2µM*	3.2µM*	0.67µM*	.	0%	.
O=C(Cc1ccccc1[N+](=O)[O-])NCCC1=CCCCC1	12%	8%	-14%	7%	9%	0%
CC(C)(C)n1cnc2cc(NCc3ccccc3O)ccc21	8%	28%	12µM*	.	17%	.
Cc1c(C(=O)NCCc2ccccc2)oc2ccccc12	0.71µM*	0.79µM*	2.1µM*	.	2.1µM*	.
COc1ccc(-c2csc(NC(=O)c3cc(C)oc3C)n2)cc1OC	8%	-3%	19µM*	.	-26%	.
Cc1ccc(NC(=O)c2cnccn2)cc1	3.2µM*	2.5µM*	?	6.3µM*	?	-19%
Cc1ccc(Cl)cc1Nc1nc(-c2cccnc2)cs1	17%	3%	?	.	-3%	.
Cc1ccc(-c2ccc(SCC(=O)NCC3CCCO3)nn2)cc1 (centres undefined)	18%	11%	17µM*	-1%	2%	-3%
c1ccc(CSc2ccc(-c3ccccn3)nn2)nc1	2.5µM*	2.8µM*	?	11µM*	?	-9%
COc1ccc(C2C(=O)c3ccccc3C2=O)cc1	?	?	5.4µM*	4µM*!	?	?
Cc1ccccc1S(=O)(=O)/N=C(/c1ccccc1)N(C)C	-2%	-8%	1%	.	0%	.
Cc1cc2ccccn2c1C(=S)NC(=O)c1ccccc1	3%	4%	?	15%	1%	-1%
COc1cccc(NC(=O)Nc2ccc3c(c2)CCC3)c1	1.6µM*	2.2µM*	4.3µM*	.	11%	.
c1ccc2nc(-c3nc4ccccc4[nH]3)ccc2c1	0.63µM*	2.8µM*	0.3µM*	0.4µM*	.	8.9µM*
C/C(=N\NC(=O)c1cc2ccccc2cc1O)c1ccc(C)o1	?	27%	9.5µM*	.	0%	.
COc1ccc(NC(=O)C2CCCO2)cc1Cl (centres undefined)	-2%	0%	-1%	.	15%	14%
COc1ccc(/C=C/C(=O)Oc2cccc(/C=N/NC(=O)Cc3ccc(Br)cc3)c2)cc1	3.2µM*	3.5µM*	?	.	?	.
